Each sequence was assayed against ALDH9A1 (assay: pooled miR-30 sensor sort-seq; sequence = guide strand). Conditions: shRNA.
Further: reference of the scale not given here.

| Sequence | sensor-assay potency score (higher = more potent) |
| --- | --- |
| TTCTCTAGAAGTATGTTACTGG | -0.159 |
| TTGATTAGTATCTACAAGGCAC | 0.363 |
| TAATACACAAGGTCTCATGTAA | 0.189 |
| TAGATTTCCTCTATCGCAGTAG | 0.289 |

These sequences were tested against ALG10B in the same assay as above. Conditions: shRNA.

| Sequence | sensor-assay potency score (higher = more potent) |
| --- | --- |
| ACTATAACAATGAACAAGCATA | -1.35 |
| TTCATGACTACTCCGATCGCCA | -0.64 |
| TAAAGTGTTGGAAATACTGCTA | -0.0567 |
| TTTCTGAGGAACTATAACAATG | -1.85 |
| TAATTTTGCTAGGAGACAGGAG | -0.56 |
| TATTTCAGAATTGCATATCTTT | -0.42 |
| TTGCATAGCAACTCAGTTCACA | -0.443 |
| TTTTGTGCAATGACATTCCCTG | 0.314 |

What follows are sequences tested against ALG3 in the same assay as above. Conditions: shRNA.

| Sequence | sensor-assay potency score (higher = more potent) |
| --- | --- |
| TTGATGACGCCTTCTACCTCGG | -0.378 |
| ATAGTCATAGGTACCATTGATG | -0.727 |
| TATAGTCATAGGTACCATTGAT | -0.777 |
| TAAAGATGTACACGAAACCAGC | -1.12 |
| TGGGTCATTGAAGAGCCGCAGC | -1.28 |
| TAGAACTGGTAGTGGAGGGAGC | -0.534 |
| TAGGTACCATTGATGACGCCTT | -0.738 |
| AAGAGCAGCACATTCATCTTCA | 0.161 |
| TATGTGTTCCAGGAGAGCTCGA | -0.768 |
| ATAGATCAAGAAGACAAGCAGC | -0.15 |
| ATGTACACGAAACCAGCTGGGT | -1.42 |
| TGAGGGTAGACTCAGGTCCTGA | -1.65 |

Each sequence was assayed against ALOX12B in the same assay as above. Conditions: shRNA.

| Sequence | sensor-assay potency score (higher = more potent) |
| --- | --- |
| AACTTGTCTGGGATCCGCGTGC | 0.172 |
| TGATCTGGACGGTGTATCGGGT | -0.615 |
| TGTAGAACTCCGCATAGCGTAC | -1.11 |
| TTAAAGTTGATGAGAATTGGGA | -0.16 |
| TTGCCAGGGAAAATTTTCCTAA | -0.741 |
| TATAGTGACATATCGGATCAGC | -0.0361 |
| TTTGCAGTCCAACAGGCCGCGG | -1.33 |
| TACTGGTACCCAAAGAAGGTGT | -0.741 |
| TGCACATAGTTGCAGTACCAAG | -2.04 |
| TCACATACTTCTCCAGTGCATT | -1.5 |
| TCATCTGCTGTTGTCTTTCCTG | -0.399 |
| AATGCTGTTGATCTGGACGGTG | -0.387 |
| TTGGCTAGCAGCCAGTCCCACT | -1.48 |
| TAATAGGTGATGATCTCCGTCA | -0.427 |
| TCTGCTGTTGTCTTTCCTGTGG | -0.381 |
| TCGCCAGTGGTAGAAGTCCTGC | -1.5 |

Source: the OligoGym collection
